Bioassay records deposited in PubChem BioAssay by National Center for Advancing Translational Sciences (NCATS).
Rows were chosen to be rich in hits. Some 8.7% of all compounds tested hit in one or more screens of this group.
AMA1 RON2 block – qHTS for Inhibitors of AMA1-RON; Towards Development of Antimalarial Drug Lead: Primary Screen | 0.2% of 360,000 active | Plasmodium falciparum AMA1 (3D7) - RON2 peptide interaction | AlphaScreen AMA1-biotinylated RON2 peptide binding | AID 720542, 2013 | Potency, µM (titrated, usually from 58.2 µM), for the others: top-dose activity change, negative = inhibition, hits mostly inhibitors;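 further: 0% = vehicle wells and -100% = peptide control; nearly all actives have a fitted effect of over 45% in size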
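AMA1 (3D7) with his tag at 25 nM final met compounds first, then biotinylated RON2 peptide at 25 nM; detection used donor plus acceptor beads, 10 µg/mL apiece, read by AlphaScreen after 30 min at room temperature.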
Pf growth 48h – Primary qHTS for delayed death inhibitors of the malarial parasite plastid, 48 hour incubation | P. falciparum luciferase growth in erythrocytes, 48 h | Potency, µM (titrated, usually from 28.7 µM), for inactives: at the highest dose activity change, negative = inhibition, usual class: inhibitors | 5.9% of 310,000 active | AID 504832, 2011
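Luminescence readout; reporter = integrated firefly luciferase in P. falciparum. RBC culture at 2% hematocrit, 0.1% parasitemia final, 37 C/5% CO2; decreased signal taken as growth inhibition.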
VACV mCherry inh – qHTS for Stage-Specific Inhibitors of Vaccinia Orthopoxvirus: mCherry Reporter Primary qHTS; Vaccinia virus mCherry reporter infection, fluorescence; Potency, µM (highest dose often 36.5 µM), without a hit: at the top dose activity change, negative = inhibition, most hits filed as inhibitors; 0.63% of 310,000 active; AID 720579, 2013; calls by dose curve; tested in A549 cells; further: nearly all actives have a fitted effect of over 35% in size
VACV Venus inh – qHTS for Stage-Specific Inhibitors of Vaccinia Orthopoxvirus: Venus Reporter Primary qHTS; Vaccinia virus Venus reporter expression, fluorescence; Potency, µM (titrated, usually from 36.5 µM), inactives show top-dose activity change, negative = inhibition, actives largely listed as inhibitors; 0.46% of 330,000 active; calls by dose curve; tested in A549 cells; further: nearly all actives have a fitted effect of over 30% in size
Pf growth 96h – Primary qHTS for delayed death inhibitors of the malarial parasite plastid, 96 hour incubation. 6.9% of 320,000 active. P. falciparum luciferase reporter growth, 96 h. Potency, µM (series often up to 28.7 µM), for the others: top-dose activity change, negative = inhibition, actives largely listed as inhibitors. AID 504834, 2011
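Plates of compound plus infected erythrocytes (2% hematocrit, 0.05% parasitemia final) incubate 96 hours, 37 C, 5% CO2. Detection reagent added; reduced luminescence from the parasites' luciferase reporter flags inhibition.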
* marks the source's active call; other numbers are inactive results; i = inactive; ? = inconclusive; · = no result given; [ ] = remark or other dose. Unless noted, the call rests on the fitted dose curve; in most records, active means well fitted curve in the direction sought with a large enough effect; inconclusive means small, poorly fitted or top-dose-only effect, or another doubt; inactive means no such curve, though single readings can be large; an effect the other way counts as inactive or inconclusive. Unless noted, on the % scale 0 is the no-effect control and ±100 the full control effect; potency means the concentration at half of the fitted maximal effect.

SMILES	AMA1 RON2 block	Pf growth 48h	VACV mCherry inh	VACV Venus inh	Pf growth 96h
COCCN(C)C(=O)c1cnn(-c2nccc(-c3cc(OC)ccc3OC)n2)c1C	·	·	i	-3%	·
Cc1cc(N2CCN(C)CC2)nc2ccc(NC(=S)N3CCN(c4cccc(Cl)c4)CC3)cc12	-1%	?	-8%	-17%	135%
O=C(NC1CCCC1)c1cc(S(=O)(=O)N2CCOCC2)c(Cl)cc1Cl	-16%	-30%	-9%	-19%	4.7µM*
CN(Cc1ccc(N(C)C)cc1)C(=O)c1cc2ccccc2o1	14µM*	28%	-7%	-8%	66%
COc1ccccc1C1C(C(C)=O)=C(C)N=c2s/c(=C\c3cc(OC)c(OC)c(OC)c3)c(=O)n21 (centres undefined)	0%	9.3µM*	-9%	-13%	?
Cc1cc(C)cc(-n2ccn(Cc3ccc(F)cc3)c(=O)c2=O)c1	·	·	-11%	-9%	·
Cc1ccc(C)c(CSc2ccc3nnc(-c4ccccn4)n3n2)c1	-17%	13µM*	-13%	-16%	?
CC(C)CN(CC(C)C)c1ccc(/C=C/c2ccnc3ccccc23)cc1	·	·	20%	41%	·
C=CCC1(CC=C)CCCN1C(=O)c1cc(COc2ccccc2SC)on1	-4%	15µM*	-14%	-1%	-12%
Cc1ccc(NC(=O)CSc2ccc(-c3cccs3)nn2)cc1Cl	·	·	-3%	-20%	·
Cc1ccc(-n2nc(C)c3c(C(=O)NCc4ccc(F)cc4)cc(C)nc32)cc1	·	·	-7%	-3%	·
Cc1ccc(C(=O)COC(=O)CCC(=O)Nc2ccc(Oc3cc(C)ccc3C(C)C)cc2)cc1	·	·	-18%	-11%	·
S=C(NCCN1CCOCC1)N/N=C/c1cccs1	86%	3.3µM*	·	·	2.3µM*
Cc1nc(-c2ccccn2)nc(SCC(=O)c2ccccc2)c1Cl	36%	15µM*	?	?	5.2µM*
CCC(C)(C)n1nnnc1C(c1ccc(OC)c(OC)c1)N1CCN(c2ccccc2)CC1 (centres undefined)	-7%	?	·	-13%	26%
CCOC(=O)CSc1nnc(CNc2ccc(Cl)cc2)n1-c1ccccc1	-5%	2%	i	-6%	·
COc1cc(CCNC(=O)c2ccc3c(c2)c(C)c(C)n3Cc2cccc(C)c2)cc(OC)c1OC	·	·	?	-29%	·
N#Cc1c(NC(=O)/C=C/C(=O)O)sc2c1CCN(Cc1ccccc1)C2	10%	-29%	·	·	10µM*
Cc1cc(N)c2ccccc2[n+]1CCCCCCCCCC[n+]1c(C)cc(N)c2ccccc21	·	0.18µM*	-29%	?	-100%[12.8 µM]
Cc1ccccc1CNC(=O)c1cnc2sc(N3CCC(C)CC3)nn2c1=O	·	·	-9%	-6%	·
CCOc1ccc(C(O)(c2ccccc2)C(CN2CCCC2)c2ccccc2)cc1 (centres undefined)	0%	12µM*	i	-21%	121%
Cn1cc(/C=N/NC(=O)c2ccccc2O)c2ccccc21	157%	?	·	·	82%
Cc1cc(N2CCN(C)CC2)nc2ccc(NC(=S)N3CCCCC3)cc12	-20%	3.3µM*	-22%	-16%	9.3µM*
CCC(=O)N1CCc2cc(S(=O)(=O)NC(C(=O)NCCc3ccc(Cl)cc3)C(C)C)ccc21 (centres undefined)	·	·	-1%	9%	·
O=C(NCCc1ccccc1)C1CCC(CNc2c(N3CCCCC3)c(=O)c2=O)CC1 (centres undefined)	18%	-21%	3%	-16%	12µM*
SMILES	AMA1 RON2 block	Pf growth 48h	VACV mCherry inh	VACV Venus inh	Pf growth 96h
Cc1ccc2[nH]c(CN3CCC(CO)(CC4CCCCO4)CC3)c(C)c2c1 (centres undefined)	?	9.3µM*	?	7%	?
O=C(Nc1nc2n(n1)C(c1ccccc1)C=C(c1ccccc1)N2)c1ccc(Cl)c([N+](=O)[O-])c1 (centres undefined)	·	·	-4%	-2%	·
CN(C)C(=S)c1ccc(N(C)C)cc1	-3%	43%	·	·	21%
Cc1cc2nc(Sc3c([N+](=O)[O-])nc(C)n3Cc3ccccc3)[nH]c2cc1C	-16%	10µM*	?	?	?
COc1ccc(S(=O)(=O)N2CCOCC2)cc1NC(=O)CN(C)Cc1c(F)cccc1Cl	-2%	7.4µM*	?	-21%	?
CC(C)N(C(=O)Cn1cc(SCC(=O)Nc2ccccc2F)c2ccccc21)C(C)C	·	·	-7%	-11%	·
O=C(Nc1cccc(Br)c1)N1CCN2CCCCC2C1 (centres undefined)	·	·	-4%	-1%	·
O=C(NC1CCCN(Cc2ccc(Cl)cc2)C1)c1c(F)cccc1F (centres undefined)	9%	43%	-25%	-3%	?
CCc1ccc2nc3nc(C)cc(C)c3c(N)c2c1	1%	?	?	?	1.7µM*
CC(C)c1ccc(/C=C2\C=Cc3ccccc32)cc1	·	·	17%	-4%	·
Cc1ccc(CNC(=O)C2CCCN(S(=O)(=O)c3c(C)n[nH]c3C)C2)cc1 (centres undefined)	3%	·	0%	-14%	-24%
CCOC(=O)N1CCC(NC(=O)Cn2nc(-c3ccccc3)ccc2=O)CC1	-2%	-6%	-21%	-6%	9.3µM*
Cc1ccn2cc(CNC(=O)c3cccc(C(F)(F)F)c3)nc2c1	·	·	-5%	-3%	·
CCOC(=O)Nc1ccc2c(c1)N(C(=O)CN1CCN(C)CC1)c1ccccc1CC2	4%	?	·	·	?
N#Cc1c(NCCCO)nc(NCc2ccccc2)c2c1CCN(Cc1ccccc1)C2	-10%	?	·	?	10µM*
COc1cc(-c2cc(C(=O)NCc3ccco3)c3ccccc3n2)cc(OC)c1OC	-3%	?	-18%	-9%	10µM*
Cc1cccc(C)c1NCc1nnc(SCC(=O)Nc2nc(-c3ccccc3)cs2)n1-c1ccccc1	4%	4%	-13%	-6%	22%
COC(=O)c1cccc(Cn2c(Cl)c(/C=N/NC(=O)c3ccccc3Cl)sc2=O)c1	-4%	?	·	·	4.7µM*
Cc1cccc(N2CCN(C(=O)CS(=O)(=O)Cc3nc(-c4ccccc4C)oc3C)CC2C)c1 (centres undefined)	·	·	-9%	-3%	·
COc1ccccc1CNc1ncnc2c1cnn2-c1ccc(C)cc1	·	·	-16%	-7%	·
COc1cc(-c2cc(C(=O)Nc3ccncc3)c3ccccc3n2)cc(OC)c1OC	5%	8.3µM*	·	·	4.1µM*
Cc1ccc(Nc2cc(C)nc(NCc3ccccc3)n2)cc1	-12%	0.66µM*	?	?	44%
COc1cc(C2C(C(=O)Nc3ccccc3C)=C(C)Nc3ncnn32)ccc1OCC(N)=O (centres undefined)	·	·	-8%	-5%	·
O=C(COc1ccccc1)N1CCN(S(=O)(=O)c2ccc(Br)cc2)CC1	-9%	-22%	·	·	1%
N#CCc1ccc(NC(=O)c2ccc(CN3CCc4ccccc4C3)cc2)cc1	1%	?	·	·	8.3µM*
Cc1cc(Cl)nc(Cl)c1C(=O)N1CCOCC1	1%	-21%	-12%	-3%	?
CC(C)CC(NC(=O)CCl)c1ccccc1 (centres undefined)	10%	-11%	i	-12%	?
COCCn1c(SCCCC(=O)c2ccc(Br)cc2)nnc1-c1ccncc1	20%	·	-27%	-18%	13µM*
